An excerpt weighted towards active compounds, which were near 0.59% of everything screened.
Vif-APOBEC3F blk – Vif-A3F binding inhibition. HeLa A3F-eYFP + Vif (tagged APOBEC3F with the HIV-1 protein that degrades it), YFP fluorescence increase. Potency, µM (titrated, usually from 46.1 µM), for the others: at the highest dose activity, negative = active. actives 0.2% (n = 390,000). AID 602313; further: potency means the concentration at half of the fitted maximal effect; % of control where 0% means no effect; nearly all actives have a fitted effect of over 65% in size
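HeLa cells stably expressing Vif plus C-terminally eYFP-tagged A3F were seeded, incubated overnight at 37 deg C, dosed with compound, incubated overnight again at 37 deg C. Yellow fluorescence (Ex 488/Em 500-530) reported blocked Vif-mediated A3F-eYFP degradation.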
Vif-A3G inh – Vif-A3G binding inhibition. Q9HC16. HeLa A3G-eYFP + Vif (tagged APOBEC3G with the HIV-1 protein that degrades it), YFP fluorescence, overnight. Potency, µM (top dose mostly 46.1 µM), for the others: at the top dose activity, negative = active, hits mostly inhibitors. actives 0.076% (n = 410,000); further: potency means the concentration at half of the fitted maximal effect; on the % scale 0 is the no-effect control and ±100 the full control effect; nearly all actives have a fitted effect of over 60% in size
Target sequence (Q9HC16 whole entry, looked up): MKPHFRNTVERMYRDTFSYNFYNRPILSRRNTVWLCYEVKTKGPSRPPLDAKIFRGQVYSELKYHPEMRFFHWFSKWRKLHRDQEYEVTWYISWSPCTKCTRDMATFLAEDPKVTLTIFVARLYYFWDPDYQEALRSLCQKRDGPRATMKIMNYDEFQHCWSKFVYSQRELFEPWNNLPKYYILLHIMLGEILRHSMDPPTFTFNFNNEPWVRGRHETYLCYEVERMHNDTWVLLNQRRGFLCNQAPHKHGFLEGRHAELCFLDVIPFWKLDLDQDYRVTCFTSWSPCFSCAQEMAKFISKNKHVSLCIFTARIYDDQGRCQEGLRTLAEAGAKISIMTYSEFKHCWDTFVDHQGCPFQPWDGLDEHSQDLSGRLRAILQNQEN
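HeLa cells stably expressing Vif and C-terminally eYFP-tagged A3G, seeded overnight at 37 deg C, then exposed to compound by pintool overnight at 37 deg C. Rise in yellow fluorescence (Ex 488/Em 500-530, Acumen) marks blocked Vif-driven A3G degradation.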
PTHR1 agonist – agonists of human PTHR1 parathyroid hormone receptor. HEK293 GP2 PTHR1 cells, GloSensor cAMP luminescence, 1 h. Potency, µM (series often up to 115 µM), for the others: top-dose activation, usual class: activators. actives 0.075% (n = 410,000); further: potency means the concentration at half of the fitted maximal effect; nearly all actives have a fitted effect of over 55% in size
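HEK-293-derived GP2 cells expressing PTHR1 and a GloSensor cAMP reporter, 3,000/well, plated overnight, given luciferin plus IBMX (each 0.5 mM as added) for 1 h at 37 °C, then compound for 1 h at 37 °C. Luminescence was read after 15 min at room temperature.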
LDHA block – inhibitors of human lactate dehydrogenase A; P00338; purified LDHA, NADH/diaphorase-resazurin fluorescence; hits give low values; activity change, % (values are at about 110 or 230 µM); actives 0.15% (n = 480,000); in the data active means activity change below about -30%; inconclusive means mostly about -25% to -30%;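 further: plate controls were DMSO wells for no effect and wells without enzyme for full effect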
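Resorufin fluorescence (ex540/em590), read at 0 and 20 min after diaphorase/resazurin addition, reports the NADH left after a 5 min room-temperature reaction of 2 nM human LDH5 with 0.06 mM NADH and 0.2 mM pyruvate.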
IDH1 R132H inh – inhibitors of human mutant IDH1 R132H | IDH1-R132H enzyme, NADPH consumption, diaphorase/resazurin fluorescence | Potency, µM (titrated, usually from 76.6 µM), without a hit: at the highest dose activity change, negative = inhibition, actives largely listed as inhibitors | actives 0.093% (n = 390,000) | AID 602179; further: potency means the concentration at half of the fitted maximal effect; on the % scale 0 is the no-effect control and ±100 the full control effect; nearly all actives have a fitted effect of over 65% in size
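IDH1-R132H (0.5 ug/mL) preincubated 30 min with compound, then NADPH (0.016 mM) and alpha-KG (2 mM) added; 80 min at RT, pH 7.5. Remaining NADPH coupled via diaphorase/resazurin to fluorescence (540/590 nm); concentration-response curves normalized to no-enzyme control.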
PINK1 expr mod – modulators of PINK1 expression | PINK1 immunofluorescence, high-content cytometry, 24 h | Potency, µM (top dose mostly 76.6 µM), without a hit: top-dose activation (PINK1 increase), most hits filed as activators | actives 0.2% (n = 410,000); active means well fitted activation curve with a large enough effect; inconclusive means small, poorly fitted or top-dose-only effect; cell line not stated here; further: potency means the concentration at half of the fitted maximal effect; % of control where 0% means no effect; nearly all actives have a fitted effect of over 65% in size
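Decision-based qHTS: stable cells, 24 h exposure to five compound concentrations, CCCP as control. Fixed cells stained for PINK1 plus nuclear, mitochondrial and cell markers, cytometer read.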
* = called active by the depositor; i = inactive; ? = inconclusive; · = not tested or not shown; ! = repeats disagree; [ ] = dose if it differs, or a comment. Unless noted, the call rests on the fitted dose curve; in most records, active means well fitted curve in the direction sought with a large enough effect; inconclusive means small, poorly fitted or top-dose-only effect, or another doubt; inactive means no such curve, though single readings can be large; an effect the other way counts as inactive or inconclusive.

SMILES	Vif-APOBEC3F blk	Vif-A3G inh	PTHR1 agonist	LDHA block	IDH1 R132H inh	PINK1 expr mod
Cn1c(=O)n(CCC(=O)NCc2nnc3n2CCCCC3)c2ccccc21	·	·	·	-22	·	·
Cc1ccc([N+](=O)[O-])cc1N=Nc1c(-c2ccc([N+](=O)[O-])cc2)[nH]n(C(N)=S)c1=O	5%	4%	-47%	-9	-9%	2.8µM*
CCOc1ccccc1N(C)S(=O)(=O)c1ccc2[nH]cc(C(=O)N(CCOC)CCOC)c(=O)c2c1	1%	-1%	-2%	-7	-5%	1%
O=S(=O)(c1ccc(NC(=S)Nc2ccccc2)cc1)N1CCOCC1	1%	-2%	i	-2	-3%	0%
CCC(=O)Nc1ccc(-c2nc3ccc(C)cc3o2)cc1	·	·	·	-5	·	·
CN(C)c1ccc(/C=C(/C#N)C(=O)NCc2ccccc2)o1	10µM*	?	-4%	-3	2%	?
CC(C)CCC(C)NC(=O)c1nccnc1N (stereo not drawn)	·	·	·	-5	·	·
CC(C)c1nnc(NC(=O)c2cc(=O)c3cc(Cl)cc(Cl)c3o2)s1	·	·	·	-35*	·	·
O=C(c1ccccc1)c1ccc(OCCCN2CCCCC2)cc1	-2%	5%	-3%[57.5 µM]	-19	3%	-1%
COc1ccc(OCC(=O)NN=C(C)C)cc1	·	·	·	-6	·	·
COc1ccccc1-c1nc(SCc2cc(=O)n3c4c(sc3n2)CCCC4)n[nH]1	·	·	·	-33*	·	·
CS(=O)(=O)c1ccc(C(=O)OCC(=O)NC(=O)NC2CCCCC2)cc1[N+](=O)[O-]	·	-21%	·	-1	·	-1%
COc1ccc(-c2cc(C(=O)NCC(C)C)c3ccccc3n2)cc1	·	·	·	3	·	·
CN(C)c1ccc(C2C=C(c3ccc(Cl)cc3OC(F)F)Nc3ncnn32)cc1 (stereo not drawn)	·	8.9µM*	i	1	10%	2%
O=C(Nc1ccc(N2CCOCC2)c(S(=O)(=O)Nc2ccccc2Cl)c1)c1ccccc1	-6%	-1%	-77%	-3	-13%	1%
Oc1ccc(CNc2ccccc2F)c2cccnc12	0%	-9%	-5%	-4	7%	28µM*
COc1ccc(Cc2c(-c3ccc(C)cc3)nc3ccc(Cl)cn23)c(C)c1	·	-13%	-55%	-11	·	32µM*
O=C(Nc1cccc(C(=O)N2CCN(c3ccccc3)CC2)c1)C1=CSCCO1	·	·	·	5	·	·
CC(=O)N(c1cccc(Cl)c1)c1nc(COC(=O)C=C(C)C)cs1	·	·	·	-5	·	·
Cc1ccc2c(Cl)cc(Cl)c(OCC(=O)N3CCCCC3)c2n1	·	·	·	27	·	·
Cc1cccc(NC(=O)N2CC=C(c3c[nH]c4ccccc34)CC2)c1C	11µM*	?	-14%	-4	-30%	0%
O=C(COC(=O)c1cccnc1Cl)Nc1ccccc1OC(F)F	10µM*	0%	i	-9	3%	2%
CC(C(=O)N(C)Cc1ccccc1)N1CCN(C/C=C/c2ccccc2)CC1 (stereo not drawn)	-3%	-1%	-8%	-31*	2%	4%
c1ccc(CN2CCOCC2)nc1	6%	0%	i	1	0%	4%
CC(C(=O)Nc1ccc2c(c1)OCO2)N1CCN(C)CC1 (stereo not drawn)	7%	-6%	-4%	?	-2%	0%
SMILES	Vif-APOBEC3F blk	Vif-A3G inh	PTHR1 agonist	LDHA block	IDH1 R132H inh	PINK1 expr mod
CC(=O)Nc1ccc(S(=O)(=O)Nc2cccn(Cc3ccc(C)cc3)c2=O)cc1	9%	1%	-17%	-2	3%	0%
CC(=O)c1cc2c(ccc3ccccc32)o1	·	·	·	32	·	·
O=[N+]([O-])c1ccccc1S(=O)(=O)Nc1ccc(-c2ccc(N3CCOCC3)nn2)cc1	13µM*	-12%	-20%	-6	-16%	2%
CCCN(CCC)S(=O)(=O)N1CC=C(c2c(OC)cc(OC)cc2OC)CC1	·	·	·	-24	·	·
Cc1cc(S(=O)(=O)NC[C@H]2O[C@@H](n3ccc(N)nc3=O)[C@H](O)[C@@H]2O)c(C)s1	-3%	-1%	-22%	-31*	0%	-1%
Cc1ccc(C(=O)NCCn2c(N)c(C#N)c3nc4ccccc4nc32)cc1	22µM*	?	i	0	9%	?
CSc1nn(Cc2cccc(F)c2)c(N(C(C)=O)C(C)=O)c1S(=O)(=O)c1ccccc1	-4%	-16%	i	-32*	0%	21%
CCOC(=O)N1CCN(S(=O)(=O)c2ccc(C(=O)Nc3sc4c(c3C(N)=O)CCN(CC)C4)cc2)CC1	?	?	-9%	1	-8%	-2%
Cc1c(N=C2N=C(NC(=O)c3ccc(F)cc3)c3ccccc32)c(=O)n(-c2ccccc2)n1C	-11%	-1%	-1%	-4	1%	40µM*
Cc1ccc2[nH]cc(CCNC(=O)c3ccc(F)cc3F)c2c1	·	·	·	1	·	·
COc1cc(/C=C(\CC(=O)O)c2nc3ccccc3s2)ccc1OCC(=O)Nc1ccccc1F	6%	0%	-10%	-35*	-3%	1%
Cc1cc2oc3ccc(NCCCn4ccnc4)cc3c(=O)c2cc1C	22µM*	?	i	3	3%[38.3 µM]	9%
Cc1c2ccccc2nc2c(F)c(N(C)C)c(F)c(F)c12	25µM*	?	-44%	6	2%	-1%
C=C(C)Cn1c(-n2nc(C)c(C)c2C)nc2c1c(=O)n(C)c(=O)n2C	·	·	·	-8	·	·
c1cc[n+](CCC[n+]2ccccc2)cc1	1%	-2%	i	-31*!	-2%	1%
Cc1cnc2c3c(cc(Cl)c2c1)-c1ccccc1S(=O)(=O)N3	·	?	·	14	·	12%
O=C(N=c1ccn(-c2nc3ccccc3nc2NS(=O)(=O)c2ccccc2)cc1)c1cccs1	25µM*	?	22%	-5	-8%	0%
COc1cccc(-c2nn(-c3ccccc3)cc2C(=O)NCC(C)(C)N2CCOCC2)c1	·	·	·	-31*	·	·
CC1=C/C(=N/NC(=S)Nc2cc(C)ccc2C)CC1	·	·	·	0	·	·
COc1cccc(C#Cc2c(C=O)n(C)c3ccccc23)c1	-26%	-16%	-11%	0	6%	40µM*
Cc1cc(C(=O)OCC(=O)Nc2ccccc2C(C)C)c2ccccc2n1	·	·	·	-40*	·	·
CC(C)C/C(=N\NC(=O)C1CC1(c1ccccc1)c1ccccc1)c1ccccc1 (stereo not drawn)	·	·	·	0	·	·
